Results from ChEMBL document CHEMBL3988442, “University of Dundee, Small-Polar-MMV Screening Library” (2021).
For some of these results: Entries with a potency or affinity are not part of this list.

Legend:
Design in all cases: scale not given: direction of the effect not stated beside the values
[1] = target: Protein translocase subunit SecA (Escherichia coli (strain K12)) (UniProt P10408); assay: Assay to Identify E. coli SecA ATPase Inhibitors; type: functional; details: 30 µM
[2] = target: T1, Ubiquitin-activating enzyme e1, putative (Leishmania donovani (strain BPK282A1)) (UniProt E9BSI1); assay: Leishmania donovani Ubiquitin Activating Enzyme (LdE1); type: functional; details: 30 µM
T1 sequence (whole entry): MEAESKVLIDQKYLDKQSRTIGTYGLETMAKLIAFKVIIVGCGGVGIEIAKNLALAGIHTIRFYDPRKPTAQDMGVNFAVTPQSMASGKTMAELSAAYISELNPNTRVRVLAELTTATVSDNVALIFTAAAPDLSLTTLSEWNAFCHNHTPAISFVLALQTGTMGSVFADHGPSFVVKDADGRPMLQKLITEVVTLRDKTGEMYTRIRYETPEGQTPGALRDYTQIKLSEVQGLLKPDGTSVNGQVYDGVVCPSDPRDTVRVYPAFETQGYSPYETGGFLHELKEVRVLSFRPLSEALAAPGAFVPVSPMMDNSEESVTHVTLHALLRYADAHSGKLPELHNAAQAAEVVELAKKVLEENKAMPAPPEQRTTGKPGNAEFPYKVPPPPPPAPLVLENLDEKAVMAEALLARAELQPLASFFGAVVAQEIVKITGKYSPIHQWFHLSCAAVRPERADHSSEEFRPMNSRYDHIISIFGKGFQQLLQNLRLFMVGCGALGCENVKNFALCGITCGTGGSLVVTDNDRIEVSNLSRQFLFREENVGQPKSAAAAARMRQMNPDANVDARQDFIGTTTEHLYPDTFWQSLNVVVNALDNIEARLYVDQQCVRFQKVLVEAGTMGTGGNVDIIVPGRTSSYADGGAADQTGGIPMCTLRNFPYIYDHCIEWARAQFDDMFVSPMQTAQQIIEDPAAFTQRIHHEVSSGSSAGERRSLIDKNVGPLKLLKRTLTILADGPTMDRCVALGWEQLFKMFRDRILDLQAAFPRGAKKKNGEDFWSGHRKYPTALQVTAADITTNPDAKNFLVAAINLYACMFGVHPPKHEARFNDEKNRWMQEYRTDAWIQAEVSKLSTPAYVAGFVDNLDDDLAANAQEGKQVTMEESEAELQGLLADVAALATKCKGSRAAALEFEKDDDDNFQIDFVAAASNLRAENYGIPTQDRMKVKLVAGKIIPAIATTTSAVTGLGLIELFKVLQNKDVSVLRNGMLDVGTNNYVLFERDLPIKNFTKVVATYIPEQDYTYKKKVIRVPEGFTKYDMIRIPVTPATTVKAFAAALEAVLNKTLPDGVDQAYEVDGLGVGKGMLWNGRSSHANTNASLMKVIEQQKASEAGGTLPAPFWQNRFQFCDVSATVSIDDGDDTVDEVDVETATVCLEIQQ

[3] = target: AMP-activated protein kinase, AMPK (Homo sapiens) (UniProt P54646+O43741+P54619+Q9UGJ0+Q9Y478+Q13131+Q9UGI9); assay: AMP-dependent Kinase enzyme assay. An in vitro enzyme assay that detects ADP turnover that is directly proportional to AMPK activity. This uses naive AMPK that is activated during the assay with MK-8722; type: functional; details: 30 µM
[4] = target: Sialic acid-binding Ig-like lectin 9 (Homo sapiens) (UniProt Q9Y336); assay: Hs-Siglec9 ALPHAscreen SOP 20170721; details: 10 µM
Sialic acid-binding Ig-like lectin 9 (Homo sapiens), sequence (Q9Y336 whole entry): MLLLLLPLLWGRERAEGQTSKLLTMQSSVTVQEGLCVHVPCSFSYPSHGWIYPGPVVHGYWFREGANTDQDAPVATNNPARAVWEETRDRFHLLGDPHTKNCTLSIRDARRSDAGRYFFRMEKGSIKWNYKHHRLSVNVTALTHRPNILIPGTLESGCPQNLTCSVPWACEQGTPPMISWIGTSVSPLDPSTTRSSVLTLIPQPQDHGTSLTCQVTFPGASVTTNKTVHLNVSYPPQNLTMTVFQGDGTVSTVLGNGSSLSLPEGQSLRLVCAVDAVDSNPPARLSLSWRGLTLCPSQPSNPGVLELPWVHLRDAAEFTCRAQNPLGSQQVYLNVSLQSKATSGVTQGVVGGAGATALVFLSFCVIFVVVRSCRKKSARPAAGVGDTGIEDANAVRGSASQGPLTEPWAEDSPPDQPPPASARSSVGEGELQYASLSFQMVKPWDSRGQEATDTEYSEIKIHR

Trypanosoma cruzi = assay: Trypanosoma cruzi phosphomannomutase and mannose-1-phosphate guanylyltransferase assay; type: functional; details: 10 µM
[5] = target: T2, Arginase-2, mitochondrial (Homo sapiens) (UniProt P78540); assay: in vitro enzyme assay to detect the production of urea directly proportional to the activity of Arginase II; type: functional; details: 33.3 µM; further: in the data most compounds retested in dose-response had high values
T2 sequence (whole entry): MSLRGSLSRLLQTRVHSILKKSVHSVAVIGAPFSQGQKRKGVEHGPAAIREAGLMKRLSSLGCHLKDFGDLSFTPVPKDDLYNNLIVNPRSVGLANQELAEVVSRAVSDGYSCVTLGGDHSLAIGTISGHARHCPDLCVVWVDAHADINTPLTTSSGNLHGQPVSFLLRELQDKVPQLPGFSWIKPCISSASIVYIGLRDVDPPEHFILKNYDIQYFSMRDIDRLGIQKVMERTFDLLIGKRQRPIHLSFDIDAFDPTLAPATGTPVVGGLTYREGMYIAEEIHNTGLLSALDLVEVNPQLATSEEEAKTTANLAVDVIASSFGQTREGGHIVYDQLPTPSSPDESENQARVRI

[6] = target: T3, Proteasome subunit beta (Trypanosoma cruzi) (UniProt O96673); assay: Trypanosoma cruzi proteasome chymotrypsin-like activity (TcProtChymo) assay.; further: in the data most compounds retested in dose-response had high values; type: functional; details: 9.37 µM
T3 sequence (whole entry): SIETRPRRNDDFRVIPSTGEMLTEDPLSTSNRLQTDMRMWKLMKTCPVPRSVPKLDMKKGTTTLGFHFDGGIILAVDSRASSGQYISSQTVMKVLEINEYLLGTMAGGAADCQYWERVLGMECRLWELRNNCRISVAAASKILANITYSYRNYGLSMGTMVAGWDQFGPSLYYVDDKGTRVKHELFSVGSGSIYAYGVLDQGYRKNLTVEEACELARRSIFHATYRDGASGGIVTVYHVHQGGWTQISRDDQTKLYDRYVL

Homo sapiens = organism: Homo sapiens; assay: To identify inhibition of the IFN signalling (Jak-Stat) pathway via expression of an eGFP reporter gene under the control of an IFN-stimulated response element (ISRE) containing MxA promoter.; type: functional; details: 30 µM
[7] = target: T4, Tyrosyl-tRNA synthetase, putative (Trypanosoma cruzi (strain CL Brener)) (UniProt Q4DSP6); assay: Trypanosoma cruzi tyrosyl tRNA synthetase (TcYRS) _High Tyrosine SOP; type: functional; details: 30 µM; further: in the data most compounds retested in dose-response had high values
T4 sequence (whole entry): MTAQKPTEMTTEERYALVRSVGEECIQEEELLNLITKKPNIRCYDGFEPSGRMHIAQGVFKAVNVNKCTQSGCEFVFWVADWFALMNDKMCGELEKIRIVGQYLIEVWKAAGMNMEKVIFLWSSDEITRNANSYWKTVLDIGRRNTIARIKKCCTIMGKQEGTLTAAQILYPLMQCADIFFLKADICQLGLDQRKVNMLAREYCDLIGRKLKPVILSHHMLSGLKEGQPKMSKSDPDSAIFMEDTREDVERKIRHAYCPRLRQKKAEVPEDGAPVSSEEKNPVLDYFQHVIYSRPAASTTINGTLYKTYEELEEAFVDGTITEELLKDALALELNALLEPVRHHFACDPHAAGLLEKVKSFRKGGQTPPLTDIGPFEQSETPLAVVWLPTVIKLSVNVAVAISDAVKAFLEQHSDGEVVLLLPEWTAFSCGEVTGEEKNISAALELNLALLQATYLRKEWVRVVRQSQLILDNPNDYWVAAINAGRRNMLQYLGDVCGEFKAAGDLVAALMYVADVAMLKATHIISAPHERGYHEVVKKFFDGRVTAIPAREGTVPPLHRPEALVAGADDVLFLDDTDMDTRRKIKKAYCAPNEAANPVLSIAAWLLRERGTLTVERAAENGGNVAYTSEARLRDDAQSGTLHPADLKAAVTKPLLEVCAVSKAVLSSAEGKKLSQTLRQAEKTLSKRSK

[8] = target: T4, Tyrosyl-tRNA synthetase, putative (Trypanosoma cruzi (strain CL Brener)); assay: Trypanosoma cruzi tyrosyl tRNA synthetase (TcYRS) SOP; type: functional; details: 30 µM
[9] = target: Chromo domain-containing protein 1 (Saccharomyces cerevisiae (strain ATCC 204508 / S288c) (Baker's yeast)) (UniProt P32657); assay: ScCHD-1 Enzyme Inhibition Assay; type: functional; details: 30 µM; further: in the data most compounds retested in dose-response had high values
Chromo domain-containing protein 1 (Saccharomyces cerevisiae (strain ATCC 204508 / S288c) (Baker's yeast)), sequence (P32657 whole entry, the tested form may be a part): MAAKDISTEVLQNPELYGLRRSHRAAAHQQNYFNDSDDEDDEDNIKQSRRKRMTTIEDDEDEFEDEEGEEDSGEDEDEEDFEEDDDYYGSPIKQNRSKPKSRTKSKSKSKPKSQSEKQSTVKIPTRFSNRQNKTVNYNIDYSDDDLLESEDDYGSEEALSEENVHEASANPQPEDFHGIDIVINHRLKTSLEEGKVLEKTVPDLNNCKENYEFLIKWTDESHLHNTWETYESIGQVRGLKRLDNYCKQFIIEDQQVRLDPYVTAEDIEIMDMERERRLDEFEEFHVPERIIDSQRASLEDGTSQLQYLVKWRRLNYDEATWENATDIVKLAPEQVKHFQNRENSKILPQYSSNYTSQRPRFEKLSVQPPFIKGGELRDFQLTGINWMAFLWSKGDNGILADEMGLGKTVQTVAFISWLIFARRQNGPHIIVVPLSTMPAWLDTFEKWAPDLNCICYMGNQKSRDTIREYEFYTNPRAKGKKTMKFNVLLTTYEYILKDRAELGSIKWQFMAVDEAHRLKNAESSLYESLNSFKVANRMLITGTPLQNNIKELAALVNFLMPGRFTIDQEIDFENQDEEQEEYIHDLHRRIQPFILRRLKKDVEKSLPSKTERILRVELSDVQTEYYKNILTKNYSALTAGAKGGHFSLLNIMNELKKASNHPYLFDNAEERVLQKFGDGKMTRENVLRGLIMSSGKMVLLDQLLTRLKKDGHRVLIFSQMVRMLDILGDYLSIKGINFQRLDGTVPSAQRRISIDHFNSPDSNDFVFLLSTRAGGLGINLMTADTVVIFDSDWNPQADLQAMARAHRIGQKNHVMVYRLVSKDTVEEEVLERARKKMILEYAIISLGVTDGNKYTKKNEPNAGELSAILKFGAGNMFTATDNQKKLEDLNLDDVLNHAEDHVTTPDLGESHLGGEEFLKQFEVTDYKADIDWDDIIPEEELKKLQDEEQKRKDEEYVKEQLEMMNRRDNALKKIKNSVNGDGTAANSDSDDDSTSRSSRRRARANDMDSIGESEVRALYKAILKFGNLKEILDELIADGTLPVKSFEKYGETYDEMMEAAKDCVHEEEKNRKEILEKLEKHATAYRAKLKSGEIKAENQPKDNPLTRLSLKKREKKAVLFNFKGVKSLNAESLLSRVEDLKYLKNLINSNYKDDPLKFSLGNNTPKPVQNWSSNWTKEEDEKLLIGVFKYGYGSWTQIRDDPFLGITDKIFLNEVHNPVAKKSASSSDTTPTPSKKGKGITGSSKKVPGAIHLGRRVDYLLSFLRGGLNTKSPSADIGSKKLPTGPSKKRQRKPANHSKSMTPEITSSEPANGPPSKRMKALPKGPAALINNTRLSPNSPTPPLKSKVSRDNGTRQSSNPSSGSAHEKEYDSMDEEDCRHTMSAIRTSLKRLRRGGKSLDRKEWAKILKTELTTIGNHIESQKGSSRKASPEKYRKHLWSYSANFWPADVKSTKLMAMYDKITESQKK

Protein translocase subunit SecA (Escherichia coli (strain K12)), sequence (P10408 whole entry): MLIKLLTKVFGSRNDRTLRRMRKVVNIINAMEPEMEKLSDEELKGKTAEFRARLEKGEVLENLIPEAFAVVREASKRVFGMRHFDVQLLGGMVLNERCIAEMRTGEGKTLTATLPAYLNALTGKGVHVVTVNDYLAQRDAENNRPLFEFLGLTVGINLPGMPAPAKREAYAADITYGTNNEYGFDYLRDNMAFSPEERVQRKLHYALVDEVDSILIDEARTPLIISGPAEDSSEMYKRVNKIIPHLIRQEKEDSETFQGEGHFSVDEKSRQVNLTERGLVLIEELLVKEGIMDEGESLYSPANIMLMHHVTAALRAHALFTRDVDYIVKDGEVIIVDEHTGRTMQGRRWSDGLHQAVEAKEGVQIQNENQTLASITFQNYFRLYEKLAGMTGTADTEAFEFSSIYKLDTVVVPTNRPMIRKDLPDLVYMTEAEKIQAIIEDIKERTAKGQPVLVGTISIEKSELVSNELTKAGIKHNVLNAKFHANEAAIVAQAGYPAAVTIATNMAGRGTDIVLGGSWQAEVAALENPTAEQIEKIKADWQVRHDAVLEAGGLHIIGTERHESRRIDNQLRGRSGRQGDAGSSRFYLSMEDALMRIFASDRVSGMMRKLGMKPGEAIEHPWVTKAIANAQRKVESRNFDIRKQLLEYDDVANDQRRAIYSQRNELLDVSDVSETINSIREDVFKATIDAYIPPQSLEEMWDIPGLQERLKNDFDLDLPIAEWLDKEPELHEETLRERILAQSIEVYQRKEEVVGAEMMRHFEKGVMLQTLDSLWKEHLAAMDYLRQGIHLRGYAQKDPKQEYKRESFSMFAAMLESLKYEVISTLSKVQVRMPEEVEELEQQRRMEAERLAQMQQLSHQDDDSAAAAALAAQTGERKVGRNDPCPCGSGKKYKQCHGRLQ

Row | SMILES | Percent Effect [1] [%] | Percent Effect [2] [%] | Percent Effect [3] [%] | Percent Effect [4] [%] | Percent Effect (Trypanosoma cruzi) [%] | Percent Effect [5] [%] | Percent Effect [6] [%] | Percent Effect (Homo sapiens) [%] | Percent Effect [7] [%] | Percent Effect [8] [%] | Percent Effect [9] [%]
1 | O=C(c1ccc(-n2cccn2)nc1)N1CCCN(c2cccnn2)CC1 | -2.01 | 0 | 6.8 | -1.08 | -6.76 | 1.47 | 13 | -7.18 | -0.952 | 0 | -11.3
2 | CCc1nccn1C1CCCN(C(=O)CCc2nccs2)C1 (stereo not drawn) | -2 | -5.41 | -10.8 | 5.59 | -0.66 | -6.81 | 5.77 | 1.54 | 1.48 | 1.24 | -1.72
3 | Cc1nc(CN2CCCC(N(C)CCc3cccs3)C2)no1 (stereo not drawn) | -2.72 | 12.5 | -8.86 | 8.38 | -1.65 | 2.21 | 11.4 | 10.9 | 7.37 | 2.56 | -2.19
4 | COCC(=O)N(C)Cc1cccc(Cl)c1 | -4 | 10.5 | -1.75 | -3.18 | 4.19 | 0 | 2.78 | 4.21 | 1.06 | 13 | -4.61
5 | O=C(c1cccnc1-n1cccn1)N1CCN(CC2CC2)CC1 | -4.46 | 5.41 | -1.98 | 1.24 | -1.54 | -0.952 | 13.1 | -3.39 | 4.76 | 0 | -1.18
6 | c1cnnc(N2CCCC2CNc2ncnc3c2CCC3)c1 (stereo not drawn) | -5.27 | 1.27 | 4.89 | -6.25 | -1.95 | 3.66 | 1.54 | -1.2 | 11.5 | 15.2 | 1.39
7 | CN1CCC(CCNC(=O)c2ccc(N(C)S(C)(=O)=O)cc2Cl)CC1 | -4.43 | -10.4 | -1.14 | 0.479 | -3.44 | 29 | 6.16 | -1.88 | 0 | -3.7 | 2.38
8 | COc1ncccc1C(=O)N1CCN(C(=O)Cc2ccccn2)CC1 | -1.65 | 21.5 | -6.89 | -0.0483 | 2.36 | -2.37 | 18 | 17.4 | 7.29 | 20.2 | -20.3
